Max response, outcome and Potency data for twelve compounds are collected here from PubChem BioAssay (NCATS).

Values joined by “and” are separate entries in the source; they are usually repeats but may differ in a detail not shown here. Equal entries are not always repeated. Results filed as inconclusive are left out. A number with no mark means an inactive call. Active and inactive are the calls of the source. The call rests on the fitted dose curve; in most records, active means well fitted inhibition curve with a large enough effect; inconclusive means small, poorly fitted or top-dose-only effect; inactive means flat fitted curve, though single readings scatter.
On the % scale 0 is the no-effect control and ±100 the full control effect; potency means the concentration at half of the fitted maximal effect.

This experiment relates to NIH3T3. Nature of the experiment: Cytotoxic Profiling of Annotated Libraries Using Quantitative High-Throughput Screening (AID 1296008). Further: nearly all actives have a fitted effect of over 60% in size. As to conditions: Five cell lines viability, CellTiter-Glo ATP luminescence, 48-72 h; max response: stronger effect = lower value. A digest of the protocol:
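Compounds were pin-transferred onto cells and incubated 48 or 72 hr at 37 degree Celsius, 95% humidity. CellTiter-Glo was added, plates sat 10 min at room temperature, then ATP-coupled luminescence was imaged as the viability read-out.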
For `CCOCCOC(C)=O`, the max response is -2.47%.

For `C#CC1(O)CCC2C3CCC4=CC(=O)CCC4(C)C3CCC21C` (configuration not stated), the max response was 0.477%. Turning to `COC(C)(C)CCCC(C)C/C=C/C(C)=C/C(=O)OC(C)C` (configuration not stated), the result was inactive.

As to `NC1CC1c1ccccc1` (configuration not stated), the max response is -3.94%. In the case of `O=C1C=CC[C@@H]2[C@H]3CCCN4CCC[C@@H](CN12)[C@@H]34`, the result was inactive. With `O=C(O)COc1ccccc1`, the max response is -0.908%. Take `Cc1[nH]nc2ccc(-c3cncc(OC[C@@H](N)Cc4c[nH]c5ccccc45)c3)cc12`: the Potency is 1.66 µM (active) and 1.64 µM (active). For the compound `C[C@]12CCC(=O)C(O)=C1CC[C@@H]1[C@H]3CCC(=O)[C@@]3(C)CC[C@@H]12`, the max response is 4.69%.

`O=[N+]([O-])/N=C1\NCCN1Cc1ccc(Cl)nc1`: the max response is -2.1%. Consider `O=C(N[C@@H](COc1ccc2[nH]c(=O)[nH]c2c1)c1ccccc1)c1cccn(Cc2ccc(F)c(F)c2)c1=O`, for which the max response was -25.3%.

For the compound `C[C@]12Cc3cn[nH]c3C[C@@H]1CC[C@@H]1[C@H]2CC[C@@]2(C)[C@H]1CC[C@]2(C)O`, the max response is -12.4%. On the same count and under the same terms, next, `Nc1c(Cl)c(Cl)c(Cl)c(Cl)c1Cl`: 2.9%.
